# Screens from PubChem BioAssay.
# PG9 Ab binder: binders of HIV-1 gp120 antibody PG9, primary screen, biochemical, TR-FRET | HIV-1 gp120 / PG9 antibody interaction | actives 0.43% (n = 360,000) | inhibition, % at 6.7 µM | TR-FRET gp120-PG9 antibody binding; in the data active means inhibition above about 8.5%
# Exocytosis inh: LAMP-1 surface exposure blockers, TALL-104 cells – cell-based, flow cytometry, MLPCN library, primary screen; TALL-104 LAMP-1 surface exposure; cells stimulated with thapsigargin and PMA; inhibition, % at 10 µM; actives 0.66% (n = 360,000); AID 651702, 2012;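 active means inhibition above about 55%, limit read from the data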
# NR1D1 modulator: modulators of Rev-erb alpha DNA binding, primary screen, biochemical, FITC-DNA, fluorescence polarization, uHTS; Nuclear receptor subfamily 1 group D member 1 (Homo sapiens), P20393; Rev-erbα–FITC-DNA binding, 90 min; activity, % at 10 µM; actives 0.79% (n = 370,000);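 active means activity above about 14%, limit read from the data; passing the limit was not always enough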
# ABCB6 inh MLPCN: ABCB6 transporter inhibitors, primary screen, K562-ABCB6 cells, flow cytometry, MLPCN library; ATP-binding cassette sub-family B member 6 (Homo sapiens), Q9NP58; K562-ABCB6 porphyrin accumulation, 1 h; active compounds read low; fluorescence ratio to DMSO, % at 10 µM; actives 0.19% (n = 360,000); AID 602162, 2011;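 active means fluorescence ratio to DMSO below 75%, the collection mean minus 3 SD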;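 further: signal is porphyrin accumulated inside mitochondria; lower ratio means ABCB6 inhibition with less porphyrin fluorescence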
# VLA-4 inh: inhibition in human VLA-4 binding assay, primary screen, VLA-4 allosteric modulator project, MLPCN library, flow cytometry, VLA-4 expressing cells | AID 2557, 2010 | inhibition, % (about 7 µM as worked out from the volumes in the protocol) | actives 0.2% (n = 330,000) | Integrin alpha-4 (Homo sapiens), P13612 | ligand binding flow cytometry; in the data active means inhibition above about 50%
# Hits are given with their value; i = inactive; nt = no result given. Most compounds without a hit are left out; they make up all but 2% or so of the library.
SMILES,PG9 Ab binder,Exocytosis inh,NR1D1 modulator,ABCB6 inh MLPCN,VLA-4 inh
S=C(Nc1ccc2nsnc2c1)N1CCCCCC1,i,77,i,i,i
O=S(=O)(NNc1nccc(C(F)(F)F)n1)c1cccc(Cl)c1Cl,i,83,i,i,i
CCC[C@H]1[C@@H](NC(=O)C2CCC2)CC[C@@]23CCCN2C(=O)CCC[C@@H]13,nt,nt,i,nt,nt
CC12CCCCC1C(C(N)=O)C(=O)O2 (stereo not drawn),i,i,i,i,nt
C=CCOc1cccc(C2/C(=C(\O)c3ccc4c(c3)OCCO4)C(=O)C(=O)N2Cc2cccnc2)c1 (stereo not drawn),14,i,i,i,i
O=C(N/N=C\c1c(O)ccc2ccccc12)c1ccc(O)cc1,i,i,i,i,i
Cc1ccc(Oc2ccccc2/C=C2\SC(=O)N(C)C2=O)cc1,i,i,i,74,i
Cc1ccccc1Cn1cc(NC(=O)c2cc(-c3ccco3)on2)cn1,i,i,i,i,i
COc1cc(/C=C/C(=O)/C=C(O)/C=C/c2ccc(O)c(OC)c2)ccc1O,i,69,i,i,i
C=CCOc1cccc(C2C(C(=O)c3ccc(C)o3)=C(O)C(=O)N2Cc2ccncc2)c1 (stereo not drawn),11,i,i,i,i
CC(C)(C)c1cc(C(c2cccnc2)N2CCN(CCO)CC2)cc(C(C)(C)C)c1O (stereo not drawn),i,i,i,i,50
COc1cc(C=C2C(=O)C=CC2=O)ccc1O,i,83,i,i,nt
COc1ccccc1CNC(=S)NC1CCCC1,i,i,i,69,i
O=C1NC(=S)S/C1=C/c1ccc(OC(=O)c2ccco2)cc1,i,79,i,i,i
O=C(CS)Nc1ccc2ccccc2c1,i,67,i,i,i
COc1ccc(C(=O)CSc2nnc(-c3ccc(C(C)(C)C)cc3)n2C)cc1,nt,nt,i,nt,nt
Cc1c(-c2ccc(F)cc2)nc(N)c(C#N)c1-c1cccnc1,i,i,i,i,i
Cc1cc(O)cc(=O)n1-c1cc(C(F)(F)F)cc(C(F)(F)F)c1,i,nt,i,nt,nt
COC(=O)[C@]12C[C@H](CC(=O)NCc3ccccc3)C(=O)N(CCc3ccc(OC)c(OC)c3)C1=C[C@H](C(C)C)O[C@@H]2C1CC1,nt,nt,i,nt,nt
CCC(NC(=O)c1ccc2c(ccn2Cc2cccc(-c3ccccc3C(=O)O)c2)c1)c1ccccc1 (stereo not drawn),nt,nt,i,nt,nt
COc1ccc(C(CCOC(=O)Oc2ccccc2)c2cc(OC)c(OC)c(OC)c2)cc1 (stereo not drawn),nt,nt,i,nt,nt
CC(C)(C)c1ccc(C#C[C@@H]2C=C[C@H]3OC(=O)CC/C=C/CCC(=O)OC[C@H]3O2)cc1,i,nt,i,nt,nt
CCN(CC)c1ccc(NC2=C(Cl)C(=O)c3ccccc3C2=O)cc1,nt,67,nt,i,54
COCCCNC(=O)Cn1nc(Cc2ccncc2)c2ccccc2c1=O,nt,nt,i,nt,nt
COc1cc(C(=O)Nc2nnc(C)s2)cc(OC)c1OC,i,i,i,i,i
SMILES,PG9 Ab binder,Exocytosis inh,NR1D1 modulator,ABCB6 inh MLPCN,VLA-4 inh
O=C(CCN1C(=O)C2C3CCC(C3)C2C1=O)OCC(=O)c1ccccc1 (stereo not drawn),i,i,i,i,i
CC(=NNc1nc2ccccc2s1)c1ncccn1,i,102,i,i,nt
CN1CCN(/N=C/c2c3ccccc3c(Cl)c3ccccc23)CC1,i,i,i,i,57
O=C(c1cc(Br)cc(Br)c1)N1CCC(Oc2cccnc2)CC1,nt,nt,i,nt,nt
O=C(N[C@@H](Cc1cccnc1)C(=O)N1CCC[C@H]1C(=O)NCc1ccccc1)c1ccccc1,i,nt,i,nt,nt
Cc1cc2cc(OCc3ccccc3)ccc2n1C,i,i,i,i,i
Cc1ccccc1-c1nc(S(=O)(=O)c2ccc(Br)cc2)c(NCc2cccnc2)o1,i,76,i,i,i
CCCCN(C)C(=O)CNc1nnnn1-c1ccccc1,nt,nt,i,nt,nt
COc1cc(/C=C/C(=O)CC(=O)/C=C/c2ccc(O)c(OC)c2)ccc1O,i,84,i,i,i
CCCCc1nc2sc3c(=O)n(N)cnc3c2c2c1CCCC2,i,i,i,i,i
